The nature of assay [1]: HepG2 liver cancer cell viability effects, profiling panel, resazurin fluorescence, 24 h, PK04 Diversity Set (AID 1172). As to conditions: higher = more signal. Background: Resazurin is reduced to fluorescent resorufin, in cell work by metabolically active cells.
A short description of assay [2]: basal S. cerevisiae growth modulation, no modifier, primary screen, OD600, strain BY4716, 24 h, basal condition (AID 1173). Conditions: OD600, 24 h, higher = more signal, called active from +8 up or from −8 down.
The nature of assay [3]: MM1S myeloma cell viability, profiling panel, resazurin fluorescence, basal, 24 h, PK04 Diversity Set (AID 1174).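 Further: MM1S multiple myeloma cell line.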 As to conditions: higher = more signal, called active from +8 up or from −8 down.
Assay [4] deals with Dihydroorotate dehydrogenase (quinone), mitochondrial (Plasmodium falciparum (isolate 3D7)) (UniProt Q08210). Nature of the assay: PfDHODH enzyme inhibitors, primary screen, biochemical, C-terminal His tag, absorbance 600 nm (AID 1175).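 Further: recombinant parasite enzyme with a five histidine tag at its C terminus.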 As to conditions: DCIP absorbance 600 nm, higher = more signal, called active from +8 up or from −8 down.
A short description of assay [5]: P. aeruginosa biofilm formation inhibitors, primary screen, strain PAO1, LB-PBS medium, absorbance 600 nm (AID 1176). Conditions: P. aeruginosa PAO1 growth/biofilm, A600, 12 h; higher = more signal.
Assay [6] in a line: S. cerevisiae RM11-1a growth modifiers, primary screen, strain RM11-1a, OD600, basal, 24 h (AID 1177).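 Further: cultures grown under basal conditions with no added stressor.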 Conditions: OD600, 24 h, higher = more signal, called active from +8 up or from −8 down.
A short description of assay [7]: E. coli acrAB mutant growth effects, primary screen, E. coli filamentation inducers, strain DRC39, OD650, 24 h (AID 1178).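 Further: growth measured as culture turbidity by optical density at 650 nm.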 As to conditions: higher = more signal, called active from +8 up or from −8 down.
The nature of assay [8]: E. coli acrAB mutant growth effects, primary screen, E. coli filamentation inducers, strain DRC39, OD650, 48 h (AID 1179).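 Further: screen aims at cell division blockers that make cells filament.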 As to conditions: E. coli DRC39 delta-acrAB growth, higher = more signal, called active from +8 up or from −8 down.
Assay [9] can be described thus: RPMI8226 myeloma cell viability, profiling panel, resazurin fluorescence, basal, 24 h, PK04 Diversity Set (AID 1180).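 Further: RPMI8826 multiple myeloma cell line at 5000 cells per well.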 Conditions: higher = more signal.
The target of assay [10] is E3 ubiquitin-protein ligase XIAP (Homo sapiens) (UniProt P98170). Nature of the assay: XIAP binders, primary screen, biophysical, small-molecule microarray, fluorescence 635 nm (AID 1181).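 Further: score merges 667 nm emission and signal to noise over triplicate slides.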 As to conditions: small-molecule microarray binding, higher = more signal.
Assay [11] concerns XIP peptide (Xip251-270) binding. Nature of the assay: small-molecule binders of XIP peptide, primary screen, biochemical, small-molecule microarray, fluorescence 635/667 nm, 0.1 µg/mL protein (AID 1182). As to conditions: fluorescent protein binding, 635 nm, higher = more signal, called active from +8 up or from −8 down.
In assay [12] the test system is XIP peptide (Xip251-270). Nature of the assay: small-molecule binders of XIP peptide, primary screen, biochemical, small-molecule microarray, fluorescence 635/667 nm, 0.5 µg/mL protein (AID 1183). As to conditions: small-molecule microarray binding, fluorescence 635 nm; higher = more signal.
The nature of assay [13]: Plasmodium falciparum growth inhibition, primary screen, strain 3D7, DAPI fluorescence, 100 nL (AID 1184).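 Further: parasites grown inside human red blood cells in medium with human serum.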 As to conditions: P. falciparum 3D7 growth, 3 d, higher = more signal.
In assay [14] the target is Homeobox protein Hox-A13 (Mus musculus) (UniProt Q62424). The assay is described as follows: inhibitors of HoxA13-DNA binding, primary screen, biochemical, fluorescence polarization, labeled oligonucleotide (AID 1185). As to conditions: 15 min, higher = more signal, called active from +8 up or from −8 down. For orientation: Polarisation of emitted light reports the rotation of a fluorescent probe.

Assay [15] is described as follows: inhibitors of hydroxyurea-induced Chk1 phosphorylation, primary screen, imaging, HeLa, phospho-Chk1 antibody, percent positive cells (AID 1186). Conditions: hydroxyurea-induced phospho-Chk1 immunofluorescence imaging, higher = more signal.
Assay [16] can be described thus: inhibitors of hydroxyurea-induced Chk1 phosphorylation, primary screen, imaging, HeLa, phospho-Chk1 nuclear intensity (AID 1187). As to conditions: hydroxyurea-induced phospho-Chk1 immunofluorescence imaging, higher = more signal.

Here are results for nine compounds from PubChem BioAssay.

Activity calls are given as the source filed them. Unless noted, how the calls were made is not given here.

Homeobox protein Hox-A13 (Mus musculus), sequence (Q62424 whole entry, looked up): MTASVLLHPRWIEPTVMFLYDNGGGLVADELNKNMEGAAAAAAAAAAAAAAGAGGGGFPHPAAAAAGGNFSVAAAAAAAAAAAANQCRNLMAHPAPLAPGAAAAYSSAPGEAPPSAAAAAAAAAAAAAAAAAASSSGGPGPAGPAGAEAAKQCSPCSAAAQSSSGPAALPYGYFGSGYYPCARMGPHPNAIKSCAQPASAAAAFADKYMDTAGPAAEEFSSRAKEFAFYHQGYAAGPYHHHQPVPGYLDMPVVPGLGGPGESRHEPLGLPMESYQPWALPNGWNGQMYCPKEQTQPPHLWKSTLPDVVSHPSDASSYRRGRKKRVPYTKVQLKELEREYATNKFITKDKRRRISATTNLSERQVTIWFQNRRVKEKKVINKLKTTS
E3 ubiquitin-protein ligase XIAP (Homo sapiens), sequence (P98170 whole entry, looked up): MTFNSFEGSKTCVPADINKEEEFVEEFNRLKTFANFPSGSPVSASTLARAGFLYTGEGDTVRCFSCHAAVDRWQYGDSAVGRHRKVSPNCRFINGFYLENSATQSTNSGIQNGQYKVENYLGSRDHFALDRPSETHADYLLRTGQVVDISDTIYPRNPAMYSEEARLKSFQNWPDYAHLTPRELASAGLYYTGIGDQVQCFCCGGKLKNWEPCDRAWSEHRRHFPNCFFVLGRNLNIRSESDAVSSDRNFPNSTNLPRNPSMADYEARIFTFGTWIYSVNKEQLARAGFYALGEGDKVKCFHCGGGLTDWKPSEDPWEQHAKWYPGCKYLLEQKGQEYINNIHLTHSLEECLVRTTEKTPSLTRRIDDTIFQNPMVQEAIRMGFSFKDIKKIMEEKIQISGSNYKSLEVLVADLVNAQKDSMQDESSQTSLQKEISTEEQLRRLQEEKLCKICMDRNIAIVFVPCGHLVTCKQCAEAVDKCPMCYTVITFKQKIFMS
Dihydroorotate dehydrogenase (quinone), mitochondrial (Plasmodium falciparum (isolate 3D7)), sequence (Q08210 whole entry, looked up): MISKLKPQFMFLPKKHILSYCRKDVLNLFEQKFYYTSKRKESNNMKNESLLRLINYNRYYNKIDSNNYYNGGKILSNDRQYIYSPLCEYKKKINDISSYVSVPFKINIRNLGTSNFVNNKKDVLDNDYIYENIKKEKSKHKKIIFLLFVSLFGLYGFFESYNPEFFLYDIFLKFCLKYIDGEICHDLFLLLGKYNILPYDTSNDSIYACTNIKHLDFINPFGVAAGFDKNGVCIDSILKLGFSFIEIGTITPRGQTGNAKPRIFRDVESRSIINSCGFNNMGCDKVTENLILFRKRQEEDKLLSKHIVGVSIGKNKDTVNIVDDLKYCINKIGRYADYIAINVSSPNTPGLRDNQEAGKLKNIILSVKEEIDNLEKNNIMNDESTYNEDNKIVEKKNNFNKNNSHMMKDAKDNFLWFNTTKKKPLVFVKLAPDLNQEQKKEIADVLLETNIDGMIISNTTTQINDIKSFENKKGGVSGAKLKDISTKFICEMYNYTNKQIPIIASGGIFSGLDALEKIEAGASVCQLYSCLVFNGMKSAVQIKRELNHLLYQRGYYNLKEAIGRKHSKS

Regarding `CCOC(=O)C[C@H]1[C@H](OC(=O)c2ccc(-c3ccccc3)cc2)[C@@H](NC(=O)CC(C)C)c2cc(OCCCO)ccc2N1C(=O)Cc1ccc(OC)cc1`, the z-score in assay [1] was -0.378; in assay [2], 0.605 (inactive); in [3], -0.38 (inactive); in assay [5] it was 0.35 (inactive); in assay [6], -0.154 (inactive); in assay [7], -0.181 (inactive). The z-score in assay [8] is -0.12 (inactive); in [9], -0.306; in assay [13], -0.0881; in [14], -2.68 (inactive); in [15], 0.568 (inactive); in assay [16], 0.254 (inactive). Besides, the composite z-score in assay [4] is 0.423 (inactive); in [10], -0.274; in assay [11], 0.364 (inactive); in [12], -0.0598.

`CCCC=C(CCC)[C@@H](NC(=O)c1ccco1)c1ccc(C(=O)OC)cc1`: the z-score is 3.5 in assay [1]; 1.39 (inactive) in assay [2]; 1.12 (inactive) in assay [3]; -0.387 (inactive) in assay [5]; 1.67 (inactive) in assay [6]; -0.422 (inactive) in assay [7]. In addition, the z-score is -0.245 (inactive) in assay [8]; -2.8 in assay [9]; -0.465 in assay [13]; -1.4 (inactive) in assay [14]; -0.125 (inactive) in [15]; -0.17 (inactive) in assay [16]. The composite z-score is -0.0216 (inactive) in [4], 0.251 in assay [10], 0.192 (inactive) in assay [11] and 0.585 in assay [12].

On to `COc1ccc([Si](C)(C)[C@H]2[C@H](CCn3cc([C@H](O)c4ccccc4)nn3)O[C@@]3(C(=O)N(c4ccccc4)c4ccccc43)[C@@H]2C)cc1`, for which the z-score in [1] was 0.378; in assay [2], 0.885 (inactive); in [3], -1.82 (inactive); in [5] it was 0.131 (inactive); in [6], 2.12 (inactive); in assay [7], 0.346 (inactive). The z-score is 0.0139 (inactive) in [8]; -1.34 in assay [9]; -1.18 in [13]; -3.4 (inactive) in [14]; -0.282 (inactive) in assay [15]; -0.513 (inactive) in [16]. Also, the composite z-score in [4] is 0.413 (inactive); in assay [10], -0.316; in assay [11], -0.292 (inactive); in assay [12] it was 0.505.

For `CC(C)C(=C=CC[C@@H](O)c1ccc(OCCO)cc1)CCO`, the z-score in assay [1] is 1; in assay [2] it was -3.28 (inactive); in assay [3] it was 1.21 (inactive); in assay [5] it was 0.13 (inactive); in assay [6], -1.17 (inactive); in [7] it was 1.61 (inactive). Besides, the z-score in [8] was 1.52 (inactive); in assay [9], 1.52; in assay [13] it was -2.09; in assay [14], -2.38 (inactive); in assay [15] it was -0.201 (inactive); in assay [16], 1.37 (inactive). For the same compound, the composite z-score in assay [4] was -2.88 (inactive); in [10], -0.0645; in assay [11], 0.308 (inactive); in assay [12], 0.222.

`O=C1NC(=O)C2C1C=CC(C(O)c1ccc(F)cc1)N2Nc1ccccn1` (centres undefined): the z-score in assay [1] is -1.78; in [2], 0.272 (inactive); in assay [3] it was -1.28 (inactive); in assay [5] it was 1.77 (inactive); in [6], 0.624 (inactive); in [7], -0.684 (inactive). In addition, the z-score in assay [8] is -0.69 (inactive); in assay [9], -1.64; in assay [13], 1.25; in assay [14] it was -1.55 (inactive); in assay [15], 0.255 (inactive); in assay [16] it was 0.0273 (inactive). The composite z-score in [4] is 0.791 (inactive); in assay [10], 0.172; in [11], -0.184 (inactive); in assay [12], 0.13.

As to `CN1C(=O)[C@]2(CCC(=O)OC(C)(C)C)N=C(c3ccc(OCCCO)cc3)O[C@@H]2c2ccccc21`, the z-score in [1] is 0.476; in assay [2] it was 0.997 (inactive); in assay [3] it was -1.67 (inactive); in [5], -0.441 (inactive); in assay [6], 1.09 (inactive); in [7], 1.01 (inactive). In addition, the z-score in assay [8] is 0.679 (inactive); in assay [9] it was -1.56; in assay [13], -1.56; in assay [14], -5.26 (inactive); in [15] it was -0.0356 (inactive); in assay [16] it was 0.25 (inactive). Besides, the composite z-score in assay [4] is 0.42 (inactive); in assay [10], 0.312; in assay [11], 0.0974 (inactive); in assay [12], 0.654.

Consider `COCC(=C=CC[C@@H](O)c1cccc(OCCO)c1)C[C@@H](O)COCc1ccccc1`, for which the z-score in [1] is 0.744; in assay [2], -0.353 (inactive); in [3], 0.629 (inactive); in [5] it was 0.13 (inactive); in [6], -2.24 (inactive); in assay [7], 0.481 (inactive). The z-score was 0.392 (inactive) in assay [8]; 0.629 in assay [9]; -1.71 in [13]; -3.67 (inactive) in assay [14]; -0.789 (inactive) in assay [15]; -0.407 (inactive) in assay [16]. For the same compound, the composite z-score was -2.13 (inactive) in assay [4], 1.16 in assay [10], 0.0062 (inactive) in assay [11] and 0.0674 in [12].

On to `O=C1OCCC=C[C@H]2OC34C=CCN(c5ccc(Cl)cc5)C(=O)[C@H]3N(CCO)C(=O)[C@@H]4C12` (some centres undefined), for which the z-score was 0.545 in assay [1]; 0.204 (inactive) in assay [2]; 0.221 (inactive) in [3]; -0.317 (inactive) in [5]; 0.132 (inactive) in [6]; -0.947 (inactive) in [7]. Besides, the z-score was -1.04 (inactive) in assay [8]; -0.202 in assay [9]; -0.136 in assay [13]; -5.37 (inactive) in assay [14]; -0.399 (inactive) in assay [15]; -0.576 (inactive) in [16]. In addition, the composite z-score in [4] is -1.45 (inactive); in assay [10], -0.31; in assay [11], -0.379 (inactive); in assay [12], 0.561.

Consider `CCCCN1CC=CC23O[C@@H]4C=CCOC(=O)[C@@H]4[C@H]2C(=O)N(CCO)[C@@H]3C1=O` (some centres undefined), for which the z-score was -0.394 in assay [1]; 1.31 (inactive) in assay [2]; -0.202 (inactive) in assay [3]; -0.208 (inactive) in assay [5]; -0.322 (inactive) in assay [6]; 0.233 (inactive) in assay [7]. Besides, the z-score in assay [8] was 0.109 (inactive); in assay [9], -0.236; in [13], 1.12; in assay [14], -3.84 (inactive); in assay [15] it was -0.338 (inactive); in assay [16], -0.424 (inactive). Also, the composite z-score in [4] was -0.161 (inactive); in assay [10] it was -0.239; in assay [11], 0.64 (inactive); in assay [12], -0.964.
